From PubChem BioAssay
An excerpt weighted towards active compounds, which were near 0.86% of everything screened.
BLM inh – Bloom syndrome helicase (human) inhibition. actives 0.2% (n = 350,000). recombinant BLM DNA unwinding, fluorescence dequenching. Potency, µM (titrated, usually from 56.1 µM), without a hit: at the highest dose activity change, negative = inhibition, most hits filed as inhibitors;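 note: plate controls were vehicle for no effect and no enzyme for full effect; nearly all actives have a fitted effect of over 35% in size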
FEN1 inh-1 – inhibitors of human flap endonuclease 1 | P39748 | Recombinant FEN1 flap cleavage, fluorescence, 15 min | Potency, µM (top dose mostly 114 µM), without a hit: top-dose activity change, negative = inhibition, hits mostly inhibitors | actives 0.35% (n = 390,000); note: % is set by controls: 0 for no effect and ±100 for the full control effect; nearly all actives have a fitted effect of over 65% in size
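Reaction started by adding substrate (50 nM final) to 10 nM enzyme after 15 min room-temperature compound preincubation. Reads at 0 and 15 min, with data normalized and fitted to a four-parameter Hill equation.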
RECQ1 inh – RECQ1 (human) helicase inhibition; actives 0.54% (n = 240,000); Potency, µM (doses to about 57.3 µM), inactives show at the highest dose activity, negative = inhibition, actives largely listed as inhibitors; AID 2549; RECQ1 DNA unwinding, red fluorescence kinetic read; P46063;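 note: plate controls were vehicle for no effect and no enzyme for full effect; nearly all actives have a fitted effect of over 30% in size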
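RECQ1T1 50 nM; forked duplex (20 bp + 30-nt ss tails) 200 nM, ATP 2 mM final; pH 8.0, 2 mM MgCl2, 2.5 ug/ml poly(dI-dC); 15 min compound preincubation; discontinuous kinetic read over 2 h at RT.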
APEX1 inh – APE1 (human) endonuclease inhibition. P27695. recombinant APE1, TAMRA/BHQ-2 abasic DNA cleavage fluorescence. Potency, µM (series often up to 65.8 µM), inactives show at the highest dose activity change, negative = inhibition, usual class: inhibitors. actives 0.35% (n = 350,000). AID 2517;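 note: plate controls were vehicle for no effect and reference inhibitor for full effect; nearly all actives have a fitted effect of over 55% in size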
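APE1 at 0.75 nM final was preincubated with compound 15 min at room temperature, then 50 nM double-stranded THF abasic-site substrate (5'-TAMRA/3'-BHQ-2) was added. Fluorescence (ex 525/em 598 nm) was read kinetically; third-minus-first read gave activity.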
PGK inhibitor – inhibitors of T. brucei phosphoglycerate kinase | Potency, µM (titrated, usually from 57.5 µM), for inactives: at the highest dose activity change, negative = inhibition, usual class: inhibitors | actives 0.043% (n = 380,000) | P07378 | PGK/GAPDH coupled, Kinase-Glo luminescence, 60 min | AID 602233; note: % is set by controls: 0 for no effect and ±100 for the full control effect; nearly all actives have a fitted effect of over 60% in size
Target sequence (P07378 whole entry, looked up): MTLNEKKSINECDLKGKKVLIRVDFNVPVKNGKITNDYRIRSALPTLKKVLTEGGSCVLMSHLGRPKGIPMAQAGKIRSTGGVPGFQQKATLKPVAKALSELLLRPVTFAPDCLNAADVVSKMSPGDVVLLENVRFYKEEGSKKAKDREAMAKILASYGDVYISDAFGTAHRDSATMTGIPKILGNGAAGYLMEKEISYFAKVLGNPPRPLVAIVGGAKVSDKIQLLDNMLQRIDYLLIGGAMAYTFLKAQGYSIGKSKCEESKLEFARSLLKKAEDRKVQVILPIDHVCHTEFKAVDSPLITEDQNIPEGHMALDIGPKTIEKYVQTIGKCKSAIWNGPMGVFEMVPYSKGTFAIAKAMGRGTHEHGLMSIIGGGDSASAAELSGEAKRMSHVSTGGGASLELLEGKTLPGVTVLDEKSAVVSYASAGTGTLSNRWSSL
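Luminescent ATP detection (Kinase-Glo Plus) follows a 60-minute room-temperature incubation, with wells lacking PGK as controls. Buffer: 100 mM TEA (pH 7.6), 5 mM MgCl2, 0.01% Tween-20. Coupling enzyme GAPDH (100 nM final) supplies unstable 1,3-BPG in-well.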
GLS inh – inhibitors of human glutaminase (GLS); O94925; GLS enzymatic activity, qHTS titration; Potency, µM (top dose mostly 45.5 µM), for inactives: at the top dose activity change, negative = inhibition, hits mostly inhibitors; actives 0.21% (n = 410,000); note: % is set by controls: 0 for no effect and ±100 for the full control effect
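Read-out is an Amplex red fluorescence increase coupled through glutamate oxidase and HRP, measured before and after 30 min room-temperature incubation. hKGA is in 45 mM KH2PO4 (pH 8.2) with 0.02% Tween-20; glutamine added as 1mM solution.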
FEN1 inh-2 – confirmation of human FEN1 inhibitors | shares compounds with FEN1 inh-1 | actives 79% (n = 880) | Potency, µM, usual class: inhibitors | FEN1 flap cleavage, TAMRA/BHQ2 fluorogenic DNA substrate | AID 720498; note: nearly all actives have a fitted effect of over 60% in size
The depositor's hits bear a star; i = inactive; u = inconclusive; x = not tested or not shown; [ ] = another dose, or the depositor's remark. Calls come from the whole dose curve; as a rule, active = well fitted curve in the direction sought with a large enough effect; inconclusive = small, poorly fitted or top-dose-only effect, or another doubt; inactive = no such curve, though single readings can be large; an effect the other way counts as inactive or inconclusive. Potency is the fitted concentration of half-maximal effect.

SMILES	BLM inh	FEN1 inh-1	RECQ1 inh	APEX1 inh	PGK inhibitor	GLS inh	FEN1 inh-2
Cc1cccc(Nc2c3c(nc4nncn24)CCC3)c1C	-4%	0%	x	x	7%	-8%	x
O=C(O)c1ccc(-c2ccc(/C=c3/sc4nc5ccccc5n4c3=O)o2)cc1Cl	u	13µM*	x	9.5µM*	10µM*	10µM*	u
COC(=O)c1ccc(N)cc1O	0%	0%	-11%	u	-8%	6%	x
Cc1ccc2oc(-c3cccc(NC(=O)COc4ccc(Cl)cc4C)c3C)nc2c1	x	-4%	x	x	x	x	x
Cc1c(O)c2c(c(C(=O)/C=C/c3ccccc3)c1O)OC(C)(C)C=C2	x	-26%	x	x	x	x	x
COc1ccc2nc(C)cc(N/N=C/c3cccc(OC)c3O)c2c1	-26%	14µM*	x	-24%	0%	14%	9.5*
Cc1cc(N)c2cc(NC(=O)/C=C/c3ccccc3Cl)ccc2n1	131%	u	64%	8%	-7%	-3%	76*
COc1cc(OC)c(-c2c3cc(O)c(=O)cc-3oc3cc(O)c(O)cc23)cc1OC	-27%	50µM*	10µM*	25µM*	u	-11%	34*
COc1ccc(-c2cc(=O)c3c(O)cc(OC4OC(COC5OC(C)C(O)C(O)C5O)C(O)C(O)C4O)cc3o2)cc1O (stereo unspecified)	x	50µM*	x	28%	4%	16%	u
COc1cc(N(C)C)c(OC)cc1C=O	x	-2%	x	x	x	x	x
CN1CCc2c(sc(/N=C/c3c[nH]c4ccccc34)c2C(N)=O)C1	-18%	u	2%	-4%	-1%	u	76*
O=C1C(=Cc2ccco2)CCC1=Cc1ccco1	x	8.9µM*	x	x	3.5µM*	73%	17*
O=C(COc1ccc(S(=O)(=O)N2CCOCC2)cc1)N1CCOCC1	x	-2%	x	-9%	-3%	1%	x
Cc1cc(N/N=C/c2ccccc2O)c2ccccc2n1	56%	u	x	-32%	-1%	7%	x
O=C(CSc1nc(-c2ccccc2)nc2ccc(F)cc12)Nc1ccc(C(=O)O)cc1	-18%	u	-2%	-9%	-20%	3%	60*
O=C(ONC(=O)C1CCCCC1C(=O)NOC(=O)c1ccccc1)c1ccccc1 (stereo unspecified)	x	18µM*	x	x	2%	-2%	13*
O=S(=O)(O)c1cc(Cl)cc(N=Nc2ccc(O)cc2O)c1O	x	56µM*	x	x	u	7%	85*
CC(=O)Nc1sc2c(c1-c1nc3ccccc3s1)CCN(C(C)C)CC2	x	x	x	x	x	x	24*
COc1ccc2c(c1OC)C(=O)O[C@H]2C1c2c(cc3c(c2OC)OCO3)CCN1C (stereo partly specified)	-8%	x	-15%	-3%	x	x	x
CCCCC(=O)N(Cc1ccc(-c2ccccc2-c2nn[nH]n2)cc1)[C@@H](C(=O)O)C(C)C	x	x	x	-4%	x	x	x
O=C(O)CSc1cc(NS(=O)(=O)c2ccc(Br)cc2)c2ccccc2c1O	u	u	x	2%	-8%	u	67*
CN(C)CCCNc1cc(O)c2ncccc2c1	x	-27%	x	34%	7%	13%	38*
O=C(Nc1ccc2[nH]c(=O)[nH]c2c1)c1ccc([N+](=O)[O-])o1	x	-24%	x	-25%	-15%	-1%	43*
COc1cc([N+](=O)[O-])cc(/C=N/NC(=O)Cn2cncn2)c1O	-9%	-3%	-7%	0%	i	-1%	x
CCN(CC)CCN1C(=O)c2cccc3cc(N)cc(c23)C1=O	116%	50µM*	15%	u	0%	5%	u
SMILES	BLM inh	FEN1 inh-1	RECQ1 inh	APEX1 inh	PGK inhibitor	GLS inh	FEN1 inh-2
O=C(NCc1ccco1)c1ccc(Cn2c(SCc3ccc(F)cc3)nc3cccnc32)cc1	-3%	-2%	x	x	-2%	-11%	x
COc1ccc(-c2oc3ncnc(NCCCN(C)C)c3c2-c2ccc(OC)cc2)cc1	1%	u	x	-15%	-9%	6%	u
CN(C)CCNc1ccc(CO)c2sc3ccc(O)cc3c(=O)c12	x	22µM*	x	x	-10%	35%	17*
CN(C)c1ccc(C=C2SC(=S)NC2=O)cc1	x	-34%	x	x	-14%	1%	u
COc1ccc2sc(/C=C/c3ccccc3O)[n+](C)c2c1	-2%	40µM*	u	-6%	-16%	12%	85*
COc1cc(/C=C2/SC(=S)N(c3c(C)n(C)n(-c4ccccc4)c3=O)C2=O)ccc1O	-9%	u	22µM*	-10%	u	-3%	u
Cc1ccc(-c2cc(C(=O)Nc3ccc(S(=O)(=O)Nc4ncccn4)cc3)[nH]n2)c(O)c1C	-29%	u	-14%	-3%	-17%	u	u
O=S(=O)(Nc1ccc(F)c(C(F)(F)F)c1)c1ccc(N2CCCCS2(=O)=O)cc1	1%	3%	x	x	7%	8%	x
Cc1cccc(NC(=O)CN2C(=O)C(c3ccc(F)cc3)=NC23CCCCCC3)c1C	-11%	-4%	x	x	x	-9%	x
COc1ccc(CCNc2c3ccccc3nc3ccccc23)cc1OC	91%	50µM*	-2%	u	4%	-18%	u
CC(C)C[C@@H](CNCC(=O)[C@H](CC(C)C)NC(=O)c1[nH]cnc1C(=O)N[C@H](CN)CC(C)C)NC(=O)c1nc[nH]c1C(=O)N[C@@H](Cc1ccccc1)C(=O)O	x	-1%	x	x	2%	-13%	x
CC1=[N+](C)c2c(ccc3cccnc23)C1(C)C	36%	45µM*	u	u	-7%	u	43*
O=C(NN=C1CCCC1)c1ccc(O)cc1O	-1%	1%	x	40%	9%	22%	43*
C=CCN1c2ccccc2Sc2cnccc21	x	x	x	x	-9%	1%	x
C[C@@H]1[C@H](c2ccccc2)OCCS(=O)(=O)N1Cc1ccc(Cl)cc1	x	-6%	x	x	x	x	x
COc1ccc2cc3[n+](cc2c1OC)CCc1cc2c(cc1-3)OCO2	157%	u	26%	-6%	5%	-1%	u
